Assay outcomes (PubChem)
PGC1a acetyl inh: modulators of PGC1a acetylation | U2OS PGC1a acetylation, AlphaScreen anti-acetyl-lysine; with virally co-expressed GCN5 acetyltransferase | inhibition, % at 15.6 µM | 350,000 compounds, 0.17% hits | AID 651687;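 active = every replicate shows inhibition of at least 40%; inconclusive = mean inhibition at least 40% but some replicate below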;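 also: 0% = neutral control wells and 100% = positive control wells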
INS-1E GSIS act: GLuc luminescence reporter in INS-1E cells, primary screen for activators of glucose-dependent secretion of insulin; 370,000 compounds, 0.61% hits; activation, % at 16.6 µM; INS-1E GLuc reporter insulin secretion, 2-3 h;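 active = lowest replicate activation of at least 40%, so every replicate reaches that level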;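 also: 0% = median of neutral control wells and 100% = median of IBMX positive control wells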
PAX8 reporter: PAX8 transcriptional activity inhibition; RMG-I TPO-luciferase reporter, SteadyGlo, 24 h; inhibition, % at 12.6 µM; 360,000 compounds, 1.2% hits; AID 652154;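 active = mean replicate inhibition at least 60% with every replicate also reaching 60%; inconclusive = only one of the two criteria is met; inactive = mean below 60% and not all replicates reaching 60%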;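 also: luciferase light reporting Pax8 driven TPO promoter activity; plate controls were median of neutral control wells for no effect and mitoxantrone controls for full effect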
F508del corr: CFTR F508del correction in bronchial cells. CFBE cells, YFP halide quenching; stimulated with forskolin plus potentiator P3; % fluorescence drop versus neutral controls. activity (quench increase), % at 7.58 µM. 350,000 compounds, 0.36% hits. AID 720511;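 active = mean added fluorescence quench of at least 8% versus neutral control, with both replicates also reaching 8%; inconclusive = only one of the mean or replicate conditions met; inactive = mean below 8% and not both replicates reaching 8%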;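 also: cells transiently co-express mutant CFTR-F508del with the halide-sensitive YFP; corrector assay measuring rescue of mutant channel to the surface after 24 h compound exposure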
HIV Env fusion: inhibitors of HIV Env-mediated cell fusion; HeLa-JRFL Env/CEM21 cell fusion, luciferase; inhibition, % at 12.3 µM; 360,000 compounds, 1.1% hits; AID 651610;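 active = mean replicate inhibition score of at least 50 and every replicate individually at or above 50; inconclusive = only one of the two criteria met; inactive = mean below 50 and not all replicates reaching 50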;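 also: 0% = plate neutral controls and 100% = maraviroc near 300 nM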
EWS-Fli block: blocks EWS/Fli oncoprotein-driven transcription. A673 NR0B1-luciferase reporter, viability-normalised. inhibition, % at 12.6 µM. 350,000 compounds, 0.67% hits. AID 651661;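 active = mean inhibition of at least 50% after viability correction, with every replicate also passing that limit; inconclusive = mean reaches 50% but only one of two replicates passes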;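 also: firefly luciferase signal divided by Alamar Blue viability fluorescence both relative to DMSO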
* marks the source's active call; other numbers are inactive results; [ ] = dose if it differs, or a comment. Most compounds without a hit are left out; they make up all but 2.7% or so of the library.

How did CCCCCCCCNS(=O)(=O)CCNCCc1ccccc1 do in these assays?
PGC1a acetyl inh: -6; INS-1E GSIS act: 109; PAX8 reporter: -12; F508del corr: -2; HIV Env fusion: 9; EWS-Fli block: 8

How did CN(C)CCCN(C(=O)c1cc(Cl)sc1Cl)c1nc2cc3c(cc2s1)OCO3 do in these assays?
INS-1E GSIS act: -41; PAX8 reporter: 3; F508del corr: 4; HIV Env fusion: -3

What do the screens show for `CSC1=C(C#N)C(c2ccccc2C)C(C#N)=C(N)N1` (stereo unspecified)?
PGC1a acetyl inh: 7; HIV Env fusion: 62*

What do the screens show for `O=C(O)C[C@H]1C[C@@H]2c3cc(NC(=O)c4ccc5c(c4)OCO5)ccc3O[C@@H]2[C@H](CO)O1`?
PGC1a acetyl inh: 3; INS-1E GSIS act: 2; PAX8 reporter: -8; F508del corr: -6; HIV Env fusion: 0[16.7 µM]; EWS-Fli block: 1

What do the screens show for `Cc1cc(C(=O)OCC(=O)NCCC(C)C)c2ccccc2n1`?
PGC1a acetyl inh: 18; HIV Env fusion: 3

How did C[C@H](O)[C@@H]1CN2CCc3ccc(-c4ccc5c(c4)OCO5)cc3[C@@H]2C[C@@H]1N(C)C(=O)NC1CCCCC1 do in these assays?
INS-1E GSIS act: 6; PAX8 reporter: 3; F508del corr: -3; HIV Env fusion: 0; EWS-Fli block: -11

Results for CN(CC1CCCO1)S(=O)(=O)c1ccc(C(=O)Nc2nnc(-c3ccccc3)o2)cc1 (stereo unspecified) ?
INS-1E GSIS act: 15; PAX8 reporter: 34; F508del corr: 8.2*; HIV Env fusion: 13; EWS-Fli block: 38

Results for O=C(CC(C(=O)O)c1c[nH]c2ccccc12)c1ccccc1 (stereo unspecified) ?
PGC1a acetyl inh: 81*; INS-1E GSIS act: -6; PAX8 reporter: 59; F508del corr: -1; HIV Env fusion: 12; EWS-Fli block: -2

What do the screens show for `COc1ccc(OCC(=O)Nc2ccccc2O)cc1`?
PGC1a acetyl inh: -39

How did C[C@H]1CN([C@@H](C)CO)C(=O)c2ccccc2-c2ccccc2CO[C@H]1CN(C)S(=O)(=O)c1ccc(Cl)cc1 do in these assays?
PGC1a acetyl inh: -39; INS-1E GSIS act: 14; PAX8 reporter: 21; F508del corr: -4; HIV Env fusion: 55*[16.7 µM]; EWS-Fli block: 0

What do the screens show for `O=c1[nH]c(=O)n(Cc2ccc(Oc3ccccc3)cc2)cc1Br`?
INS-1E GSIS act: -16; PAX8 reporter: -6; F508del corr: 5; HIV Env fusion: 21; EWS-Fli block: 25

What do the screens show for `COC(=O)C1=C(C)N(Cc2cccc(C(F)(F)F)c2)C(=NCc2ccc(C(F)(F)F)cc2)NC1c1ccc(F)cc1` (stereo unspecified)?
INS-1E GSIS act: 875*; PAX8 reporter: 36; F508del corr: 4; HIV Env fusion: 35; EWS-Fli block: 48

What do the screens show for `C=CCC[C@H](Cc1ccc(F)cc1)C(=O)OC[C@H](Cc1c[nH]c2ccccc12)NC(=O)[C@H](CC=C)CC(=O)N(CCO)Cc1ccccc1`?
PGC1a acetyl inh: -14; INS-1E GSIS act: -23; PAX8 reporter: 97*; F508del corr: 3; HIV Env fusion: 46; EWS-Fli block: 23

Results for CCOC(=O)c1c(CSc2ccccc2)oc2cc(Br)c(O)c(CN(C)C)c12 ?
PGC1a acetyl inh: -14; INS-1E GSIS act: -30; PAX8 reporter: -13; F508del corr: 1; HIV Env fusion: 127*; EWS-Fli block: -2

How did CN1/C(=C\C(=O)COC(=O)c2nccnc2N)C(C)(C)c2ccccc21 do in these assays?
INS-1E GSIS act: -61; PAX8 reporter: 8; F508del corr: 0; HIV Env fusion: 58*; EWS-Fli block: -3

How did COc1ccc(/C=C/C(=O)c2ccc([N+](=O)[O-])o2)cc1 do in these assays?
PGC1a acetyl inh: -7; INS-1E GSIS act: -17; PAX8 reporter: 31; F508del corr: 0; HIV Env fusion: -444; EWS-Fli block: 41

Results for Cc1ccc(-c2cc3onc(-c4ccccc4)c3c(=O)n2C)cc1 ?
INS-1E GSIS act: 6; PAX8 reporter: -72; F508del corr: -1; HIV Env fusion: -50; EWS-Fli block: 80*

Results for C[C@@H]1CN([C@@H](C)CO)C(=O)c2cc(C#Cc3ccncc3)cnc2O[C@H]1CN(C)S(=O)(=O)c1ccccc1F ?
PGC1a acetyl inh: 35; INS-1E GSIS act: -24; F508del corr: -4; HIV Env fusion: 28[16.7 µM]; EWS-Fli block: -12

How did C[C@@H]1CN([C@@H](C)CO)C(=O)c2c(c3ccccc3n2C)-c2ccccc2CO[C@H]1CN(C)Cc1cccc(C(=O)Nc2ccccc2N)c1 do in these assays?
PGC1a acetyl inh: -7; INS-1E GSIS act: 13; PAX8 reporter: 26; F508del corr: 2; EWS-Fli block: 2

Results for CCC(=O)Nc1ccc2c(c1)C(=O)N(C)C[C@H](OC)[C@@H](C)CN(C(=O)C1CCC1)[C@@H](C)CO2 ?
PGC1a acetyl inh: -6; INS-1E GSIS act: -11; F508del corr: 0; EWS-Fli block: 2

Results for COCCCNC(=O)C(=O)Nc1ccc2c(c1)N(S(=O)(=O)c1cccs1)CCC2 ?
PGC1a acetyl inh: -3; INS-1E GSIS act: -4; PAX8 reporter: 44; F508del corr: 6; HIV Env fusion: -54; EWS-Fli block: 63*

Results for O=C1NC(Cc2ccc(O)cc2)c2nc3cc(F)ccc3c(=O)n2-c2cc3ccccc3cc21 (stereo unspecified) ?
INS-1E GSIS act: -21; PAX8 reporter: 66*; F508del corr: 3; HIV Env fusion: -45; EWS-Fli block: inconclusive

What do the screens show for `COc1ccc(C)c2sc(NC(=O)CCS(=O)(=O)c3ccccc3)nc12`?
PGC1a acetyl inh: -2; INS-1E GSIS act: -3; PAX8 reporter: 78*; F508del corr: 1; HIV Env fusion: 4; EWS-Fli block: 13

How did C[C@H]1CCCCO[C@H](CN(C)C(=O)Nc2cccc3ccccc23)[C@@H](C)CN([C@@H](C)CO)C(=O)c2cc(NS(=O)(=O)c3ccc(F)cc3)ccc2O1 do in these assays?
PGC1a acetyl inh: -4; INS-1E GSIS act: 9; PAX8 reporter: 87*; F508del corr: -3; HIV Env fusion: 87*[16.7 µM]; EWS-Fli block: 24

What do the screens show for `COc1cc(NC(=O)c2cccc(C)c2)ccc1NC(=O)c1cc2ccccc2o1`?
INS-1E GSIS act: 83*; PAX8 reporter: 50; F508del corr: -3; HIV Env fusion: -24; EWS-Fli block: 33

Results for C[C@H](CO)N1C[C@H](C)[C@@H](CN(C)C(=O)CN(C)C)Oc2cc(C#Cc3cccnc3)ccc2S1(=O)=O ?
PGC1a acetyl inh: -8; INS-1E GSIS act: 4; F508del corr: -2; HIV Env fusion: 7[16.7 µM]; EWS-Fli block: 2

What do the screens show for `CC(C)CNC(=S)Nc1ccc(Oc2ccccc2)cc1`?
INS-1E GSIS act: 85*; PAX8 reporter: -13; HIV Env fusion: -38; EWS-Fli block: -5

How did C[C@@H]1CN([C@H](C)CO)C(=O)c2cc(NS(=O)(=O)c3ccc(Cl)cc3)ccc2O[C@@H](C)CCCCO[C@@H]1CN(C)CC1CCCCC1 do in these assays?
PGC1a acetyl inh: -8; INS-1E GSIS act: -25; PAX8 reporter: 78*; F508del corr: 4; HIV Env fusion: -12[16.7 µM]; EWS-Fli block: 61*

Results for CNC(=O)C[C@@H]1CC[C@@H]2[C@H](COC[C@@H](O)CN2C(=O)Nc2cccc(OC)c2)O1 ?
PGC1a acetyl inh: -4; INS-1E GSIS act: 4; PAX8 reporter: 1; F508del corr: -4; EWS-Fli block: 0

How did COCC(=O)Nc1ccc2c(c1)[C@H]1C[C@@H](CC(=O)NC3CCCC3)O[C@H](CO)[C@H]1O2 do in these assays?
PGC1a acetyl inh: -11; INS-1E GSIS act: 13; PAX8 reporter: -17; F508del corr: -2; HIV Env fusion: -1[16.7 µM]; EWS-Fli block: 1
